Sampled rows, rich in hits. Any-hit rate of the full collection: about 2.2%.
TDP-43 yeast inh = inhibitors of TDP-43 toxicity in yeast | TDP-43 expressing yeast growth rescue, BacTiter-Glo, 24 h | Potency, µM (series often up to 46.1 µM), for inactives: at the highest dose growth rescue (activation), hits mostly activators | 410,000 tested, 1.8% active | AID 652104; note: % of control where 0% means no effect; nearly all actives have a fitted effect of over 50% in size
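Yeast cells expressing TDP-43 under galactose induction are exposed to compounds for 24 hr at 30 deg C. BacTiter-Glo luminescence measures growth, so protective compounds score as activators.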
Abeta rescue = A-beta toxicity reversal in yeast | AID 1347071 | Potency, µM (highest dose often 46.1 µM), most hits filed as activators | 410,000 tested, 0.063% active | yeast expressing A-beta42, growth rescue, OD600, 48 h; response scale: 0% DMSO, 100% iron-clioquinol control; note: nearly all actives have a fitted effect of over 55% in size
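Yeast growth medium received pinned compounds, then yeast cells expressing toxic A-beta were added; plates incubated at 30 C for 48 hr. Growth read as absorbance at 600 nm, normalized to DMSO and equimolar FeCl3 plus clioquinol controls.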
FUS suppressor = rescues growth of FUS-expressing yeast | AID 1347120 | Potency, µM (highest dose often 76.6 µM), actives largely listed as activators | S. cerevisiae FUS-expressing, growth rescue, OD600, 24 h | 390,000 tested, 0.24% active;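 note: plate controls were DMSO vehicle for no effect and reference control for full effect; nearly all actives have a fitted effect of over 55% in size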
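Toxicity suppression screen in FUS-yeast. Cells induced with 2% galactose, starting OD 0.005, treated 24hr at 30C with compounds at multiple final concentrations; growth by OD600.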
Mito fusion yeast = mitochondrial division inhibition or fusion activation. 320,000 tested, 0.23% active. AID 485298. Potency, µM (top dose mostly 46.1 µM), for the others: at the highest dose growth rescue (activation), actives largely listed as activators. S. cerevisiae fusion-defective mutant growth rescue, CellTiterGlo 48 h; note: % of control where 0% means no effect; nearly all actives have a fitted effect of over 45% in size
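Yeast fusion mutant, YPEG (non-fermentable carbon), compound, 48 h at 37C non-permissive; CellTiterGlo added, 10 min RT, luminescence read. Rescued growth = division inhibition.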
aSyn rescue = alpha-synuclein toxicity inhibition in yeast; 370,000 tested, 0.14% active; Potency, µM (doses to about 46.1 µM), inactives show at the top dose growth rescue (activation), usual class: activators; Yeast expressing alpha-synuclein, growth rescue, BacTiter-Glo, 24 h; note: % of control where 0% means no effect; nearly all actives have a fitted effect of over 65% in size
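Readout is rescue of growth in alpha-synuclein-expressing yeast, so inhibitors of toxicity appear as activators. Growth after 24 hr at 30 deg C in galactose medium is quantified by luminescence.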
An asterisk follows results filed as active; i = inactive; ? = inconclusive; . = not tested or not shown; ! = not active in a repeat; [ ] = dose if it differs, or a comment. Calls come from the whole dose curve; as a rule, active = well fitted curve in the direction sought with a large enough effect; inconclusive = small, poorly fitted or top-dose-only effect, or another doubt; inactive = no such curve, though single readings can be large; an effect the other way counts as inactive or inconclusive. Potency is the fitted concentration of half-maximal effect.

SMILES | TDP-43 yeast inh | Abeta rescue | FUS suppressor | Mito fusion yeast | aSyn rescue
CC(C)(C)C(O)C(Oc1ccc(Cl)cc1)n1cncn1 (configuration not stated) | 2.51µM* | ? | i | 35.5µM* | ?
Oc1ccc(Cl)cc1Cc1cc(Cl)ccc1O | ? | ? | i | -18.9% | -54.2%
Cc1ccc(Cn2cccc(C(=O)Nc3nnc(C)s3)c2=O)cc1 | -0.3% | i | i | . | .
COC(=O)[C@@H]1N=C(c2ccc(OC)cc2)O[C@]12C(=O)N(Cc1ccc(OC)cc1)c1ccccc12 | -18.3% | i | 14.1µM* | . | 2.1%
CCOc1ccc(N2CC(c3nc4ccccc4n3CCC3CCCCC3)CC2=O)cc1 (configuration not stated) | 25.1µM* | i | i | . | .
O=C(C[C@H]1C=C[C@H](NC(=O)Nc2ccccc2F)[C@@H](CO)O1)NCc1ccc(-c2ccccc2)cc1 | 16.7% | i | i | . | ?
COC(=O)C1=C(c2cccc3c2S(=O)(=O)c2ccccc2-3)C[C@@H]2CC[C@H]1N2C(=O)N1CCc2cc(OC)c(OC)cc2C1 | ? | i | 20µM* | -12.2% | -0.1%
Cc1ccc(S(=O)(=O)Nc2ccc3ncccc3c2[N+](=O)[O-])cc1 | 3.55µM* | i | . | . | -33.1%
O=C(O)COc1ccccc1 | 4.0% | i | i | -8.9% | -11.0%
Cc1nc2cc([N+](=O)[O-])ccc2c(=O)n1-c1ccccc1[N+](=O)[O-] | 15.8µM* | i | i | 3.4% | 12.0%
Cc1csc2nc(COC(=O)c3ccccc3NC(=O)c3ccc(F)cc3)cc(=O)n12 | ? | i | i | . | .
C#CC1(O)C=CC2C3CCC4=CC(=O)CCC4C3CCC21CC (configuration not stated) | 14.1µM* | i | i | -47.7% | 16.2%
O=C(O)C1(Br)CC12c1ccccc1-c1ccccc12 (configuration not stated) | 12.6µM* | i | . | . | -0.8%
Cc1cccc(Cn2c(SCc3ccc(C(=O)NC4CCCCC4)cc3)nc3cccnc32)c1 | ? | i | i | . | .
CC1=CC2/C=C(\C)CCC(O)C(O)/C=C/C(=O)C23C(=O)NC(CC(C)C)C3C1C (configuration not stated) | -3.6% | i | i | -6.5% | 2.9%
Nc1ccc(N=Nc2ccccc2)cc1 | -15.0%[0.397 µM] | i | i | -3.6% | -1.2%
CCOc1ccc2nc(NC(=O)c3cccn(Cc4ccccc4Cl)c3=O)sc2c1 | ? | i | i | . | ?
Cc1nc2cc([N+](=O)[O-])ccc2c(=O)n1-c1ccc(Br)cc1 | -0.7% | i | i | -0.2% | -1.4%
CC(C)[C@@]1(NC(=O)[C@@H]2C=C3c4cccc5[nH]cc(c45)C[C@H]3N(C)C2)O[C@@]2(O)[C@@H]3CCCN3C(=O)[C@H](Cc3ccccc3)N2C1=O | . | . | . | -2.4% | .
CC(C)[C@@]1(NC(=O)[C@@H]2C[C@@H]3c4cccc5[nH]cc(c45)C[C@H]3N(C)C2)O[C@@]2(O)[C@@H]3CCCN3C(=O)[C@H](Cc3ccccc3)N2C1=O | 0.0% | i | ? | 23.1µM*! | 0.7%
S=P(c1ccccc1)(c1ccccc1)c1cnc2ccccn12 | . | . | 22.4µM* | . | .
CC(C(=O)O)c1ccc(-c2ccccc2)c(F)c1 (configuration not stated) | 15.8µM* | i | i | 2.4% | -11.6%
COc1ccc(Cn2c(O)c(/C=N/NC(=O)c3ccccc3)c(=O)[nH]c2=O)cc1 | 16.5% | i | i | 1.0% | -12.8%
COC1C(C)OC(OC2CC(C)(O)Cc3cc4c(c(O)c32)C(=O)c2c(O)cc3c(c2C4=O)OC2OC3(C)C(O)C(N(C)C)C2O)C(OC)C1(C)OC (configuration not stated) | 22.4µM* | i | . | . | ?
C/C1=C\[C@@H](C)C/C=C/[C@H]2[C@@H]3O[C@]3(C)[C@@H](C)[C@H]3[C@H](Cc4c[nH]c5ccccc45)NC(=O)[C@]32C(=O)/C=C/C(=O)[C@@H]1O | 11.2µM* | i | ? | -18.8% | 22.1%
SMILES | TDP-43 yeast inh | Abeta rescue | FUS suppressor | Mito fusion yeast | aSyn rescue
Cc1cc(N(C)C)ccc1N=Nc1ccc(N)cc1 | 12.6µM* | i | i | . | -16.3%
CC(C(=O)c1ccc(Cl)cc1Cl)n1cncn1 (configuration not stated) | 15.5% | i | i | 7.9% | 14.9%
CCOc1ccc2nc(N3CCC(C(=O)N4CCC5(CC4)OCCO5)CC3)sc2c1 | 21.1% | i | ? | -5.8% | 2.0%
O=c1[nH]/c(=C\c2ccc(N(CCCl)CCCl)cc2)c(=O)[nH]/c1=C\c1ccc(N(CCCl)CCCl)cc1 | . | . | . | . | -1.1%
CCC(NC(=O)OCc1ccccc1)P(=O)(Oc1ccccc1)Oc1ccccc1 (configuration not stated) | . | . | i | . | .
Cc1oc(-c2ccccc2)nc1CN1C(=O)C(C)N=C(c2ccccc2F)c2cc(Cl)ccc21 (configuration not stated) | ? | i | i | 24.6% | -28.6%
O=C(CI)c1ccc(Cl)cc1 | . | . | . | . | 15.0%
Cc1ccccc1CN1C(=O)C(C)N=C(c2ccccc2)c2ccccc21 (configuration not stated) | 14.1µM* | i | i | . | .
CCn1c(CN2CCN(C)CC2)nc2ccccc21 | 21.2%[9.22 µM] | i | i | . | .
Oc1ccc(Cl)cc1Cc1ccccc1 | 14.1µM* | i | i | . | -9.5%
Cc1ccccc1C(=O)NNC(=S)NC(=O)COc1ccccc1 | 3.4% | i | i | 7.1% | 3.16µM*
COC(=O)C1=C(c2ccc(-c3ccccc3)c(F)c2)C[C@@H]2CC[C@H]1N2C(=O)NCCCOC(C)C | 22.8% | i | ? | ? | 11.0%
Cc1ccc(/C=C2\C(=O)NC(=S)N(c3ccc(F)cc3)C2=O)o1 | 11.2µM* | i | i | -2.0% | -0.4%
Cc1cc(NC(=O)c2cccn(Cc3cccc([N+](=O)[O-])c3)c2=O)no1 | -6.1% | i | i | . | .
Oc1ccccc1-[n+]1c(-c2ccccc2)cc(-c2ccccc2)c(O)c1-c1ccccc1 | 5.0% | i | ? | 11.2µM* | 3.5%
Oc1ccc(-[n+]2c(-c3ccccc3)cc(-c3ccccc3)cc2-c2ccccc2)cc1 | -4.9% | i | i | 10.0% | -8.2%
Cc1cccc(-n2c(/C=C/c3c[nH]c4ccccc34)nc3ccccc3c2=O)c1 | 28.2% | i | i | . | .
COc1ccc2nc(N3CCN(C(=O)CS(=O)(=O)c4ccc(C)cc4)CC3)sc2c1 | 12.6µM* | i | i | . | .
Cc1cccn2c(=O)c3c(nc12)N1CCC(Cc2ccccc2)CC1C1(C3)C(=O)N(C)C(=O)N(C)C1=O (configuration not stated) | 29.3% | i | i | 17.8µM* | 5.0%

Assay outcomes (PubChem)
